Where “and” joins values, the source holds several entries; their conditions need not be identical. Equal entries are not always repeated. The campaign covered roughly 5,500 compounds. About 2,000 (36%) were called active. Another 18% or so got no clear call; they are omitted. Rule as the data show it: active = normalized growth mostly below about 0.91 (no sharp cut-off); inconclusive = no clear call, values can overlap the other calls; inactive = mostly above about 0.92. The list shows a part of the results.
Test: chemical genetic growth profiling, strain panel (AID 1159580);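 also: tested at 20 µM; growth read once vehicle control cultures reached saturation at 30 °C; 1 = growth at the plate median or of vehicle wells; lower values mean less growth of the strain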
Conditions: S. cerevisiae deletion strains, growth OD

Measured: normalized growth

C1CCN2C[C@@H]3C[C@H](CN4CCCC[C@@H]34)[C@H]2C1
inactive: locus YAL013W, strain DEP1, active compounds read low 1.04 | locus YAL021C, strain ccr4, active compounds read low 0.995 | locus YAL026C, strain drs2, active compounds read low 1.02 | locus YAL030W, strain snc1, active compounds read low 1.01 | locus YBL061C, strain skt5, active compounds read low 0.999 | locus YBR009C, strain hhf1, active compounds read low 1 | locus YBR021W, strain FUR4, active compounds read low 1.02 | locus YBR023C, strain chs3, active compounds read low 1.01 | locus YBR171W, strain sec66, active compounds read low 1.01 | locus YBR229C, strain ROT2, active compounds read low 0.999 | locus YBR231C, strain swc5, active compounds read low 1.03 | locus YBR279W, strain paf1, active compounds read low 1.01 | locus YCL011C, strain gbp2, active compounds read low 1 | locus YCL016C, strain dcc1, active compounds read low 0.991 | locus YCL029C, strain bik1, active compounds read low 0.995 | locus YCL061C, strain MRC1, active compounds read low 1.01 | locus YCL069W, strain vba3, active compounds read low 1.01 | locus YCR088W, strain abp1, active compounds read low 1.01 | locus YDL005C, strain med2, active compounds read low 1.02 | locus YDL035C, strain GPR1, active compounds read low 1.02 | locus YDL040C, strain nat1, active compounds read low 1 | locus YDL074C, strain BRE1, active compounds read low 1.01 | locus YDL101C, strain DUN1, active compounds read low 1.01 | locus YDL134C, strain PPH21, active compounds read low 1 | locus YDL185W, strain tfp1, active compounds read low 1 | locus YDL192W, strain arf1, active compounds read low 1.01 | locus YDR001C, strain nth1, active compounds read low 1.01 | locus YDR069C, strain doa4, active compounds read low 1.01 | locus YDR101C, strain arx1, active compounds read low 1 | locus YDR137W, strain rgp1, active compounds read low 1.01 | locus YDR150W, strain NUM1, active compounds read low 1.01 | locus YDR159W, strain sac3, active compounds read low 1.05 | locus YDR162C, strain NBP2, active compounds read low 1.01 | locus YDR195W, strain ref2 0.996 | locus YDR297W, strain sur2, active compounds read low 1.03 | locus YDR318W, strain mcm21, active compounds read low 1.01 | locus YDR334W, strain swr1, active compounds read low 1.01 | locus YDR335W, strain msn5, active compounds read low 1.01 | locus YDR388W, active compounds read low 0.994 | locus YDR392W, strain spt3, active compounds read low 1.02 | locus YDR502C, strain sam2, active compounds read low 1.01 | locus YEL003W, strain gim4, active compounds read low 1.01 | locus YEL037C, strain rad23, active compounds read low 0.994 | locus YEL061C, strain CIN8 (second series), active compounds read low 1.01 | locus YEL061C, strain CIN8, active compounds read low 1 | locus YER015W, strain faa2, active compounds read low 1 | locus YER016W, strain bim1, active compounds read low 1 | locus YER110C, active compounds read low 0.999 | locus YER111C, strain swi4, active compounds read low 0.993 | locus YER155C, strain BEM2 (second series), active compounds read low 1.04 | locus YER155C, strain BEM2, active compounds read low 1.01 | locus YER167W, strain BCK2, active compounds read low 1.03 | locus YFR010W, strain ubp6, active compounds read low 1.02 | locus YGL078C, strain dbp3, active compounds read low 1 | locus YGL086W, strain mad1, active compounds read low 1.01 | locus YGL167C, strain pmr1, active compounds read low 1 | locus YGL173C, strain kem1, active compounds read low 1.02 | locus YGL227W, strain vid30, active compounds read low 1.01 | locus YGL240W, strain doc1, active compounds read low 1.04 | locus YGL248W, strain PDE1, active compounds read low 1 | locus YGL253W, strain hxk2, active compounds read low 1 | locus YGR135W, strain pre9, active compounds read low 0.996 | locus YGR252W, strain gcn5, active compounds read low 1.02 | locus YHR013C, strain ard1, active compounds read low 1.01 | locus YHR027C, strain rpn1, active compounds read low 1.01 | locus YHR030C, strain SLT2, active compounds read low 1.01 and 1.07 | locus YHR079C, strain IRE1 (second series), active compounds read low 1 | locus YHR079C, strain IRE1, active compounds read low 1.03 | locus YHR094C, strain hxt1, active compounds read low 0.995 | locus YHR129C, strain ARP1, active compounds read low 1.01 | locus YHR142W, strain chs7, active compounds read low 1 | locus YHR200W, strain rpn10, active compounds read low 1 | locus YIL066C, strain RNR3, active compounds read low 1.03 | locus YIL073C, strain SPO22, active compounds read low 1.02 | locus YIL125W, strain kgd1, active compounds read low 1 | locus YIR030C, strain dcg1, active compounds read low 1 | locus YJL092W, strain hpr5, active compounds read low 1 | locus YJL095W, strain BCK1 (second series), active compounds read low 1.01 | locus YJL095W, strain BCK1, active compounds read low 1.02 and 1.04 | locus YJL115W, strain asf1, active compounds read low 0.993 | locus YJL129C, strain trk1, active compounds read low 1 | locus YJL134W, strain LCB3, active compounds read low 1.01 | locus YJL154C, strain vps35, active compounds read low 1 | locus YJL164C, strain tpk1, active compounds read low 0.997 | locus YJL166W, strain qcr8, active compounds read low 1.01 | locus YJL168C, strain set2, active compounds read low 1 | locus YJL187C, strain SWE1 (second series), active compounds read low 1.01 | locus YJL187C, strain SWE1, active compounds read low 0.991 | locus YJR043C, strain POL32, active compounds read low 1.01

Reference: PubChem BioAssay AID1159580 (chemical genetic matrix, 2015)
